aSyn rescue: qHTS of alpha-syn Inhibitors; Yeast expressing alpha-synuclein, growth rescue, BacTiter-Glo, 24 h; Potency, µM (doses to about 46.1 µM), hits mostly activators; actives 0.14% (n = 370,000); also: nearly all actives have a fitted effect of over 65% in size
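Rescue of yeast growth: cells expressing toxic alpha-synuclein, induced in galactose at OD600 0.02, incubated with compound 24 h at 30 C. ATP luminescence quantified growth; inhibitors of toxicity appear as activators.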
FUS yeast rescue: qHTS for Suppressors of FUS Proteinopathy: Primary screen using FUS-linked yeast assay | S. cerevisiae FUS-expressing, growth rescue, OD600, 24 h | Potency, µM (series often up to 76.6 µM), usual class: activators | actives 0.24% (n = 390,000) | AID 1347120, 2019; also: nearly all actives have a fitted effect of over 55% in size
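S. cerevisiae expressing FUS from galactose induction served as the toxicity model. Growth after 24hr at 30C, read as absorbance at 600 nm, indicates suppression of toxicity; compounds dosed at several concentrations.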
Abeta yeast res: qHTS for compounds that reverse cellular toxicity of Amyloid beta (A-beta) peptide in yeast: Primary Screen; Potency, µM (doses to about 46.1 µM), actives largely listed as activators; yeast expressing A-beta42, growth rescue, OD600, 48 h; response scale: 0% DMSO, 100% iron-clioquinol control; actives 0.063% (n = 410,000); also: nearly all actives have a fitted effect of over 55% in size
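Growth rescue measured by 600 nm absorbance after 48 h yeast culture at 30 C with compound. Values normalized between DMSO and an equimolar ferric chloride plus clioquinol control.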
TDP43 rescue: qHTS of TDP-43 Inhibitors. TDP-43 expressing yeast growth rescue, BacTiter-Glo, 24 h. Potency, µM (series often up to 46.1 µM), usual class: activators. actives 1.8% (n = 410,000). AID 652104, 2013; also: nearly all actives have a fitted effect of over 50% in size
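Cell-based yeast growth screen: TDP-43 expression induced in galactose, inoculum OD600=0.02 after raffinose pregrowth to mid-log. Read-out BacTiter-Glo luminescence at 24 hr, 30 deg C; inhibition of toxicity seen as signal increase.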
Large screens that a line does not name were inactive. Most compounds without a hit are left out; they make up all but 2.1% or so of the library. Calls follow the shape of the dose curve; as a rule, active = well fitted curve in the direction sought with a large enough effect; inconclusive = small, poorly fitted or top-dose-only effect, or another doubt; inactive = no such curve, though single readings can be large; an effect the other way counts as inactive or inconclusive.

Cc1nc(Nc2ccc3c(c2)OCCO3)c2c(C)c(C)sc2n1	FUS yeast rescue inconclusive, TDP43 rescue 11µM
CCOc1ccc(C(C)NC(=S)NCc2ccc(Cl)cc2)cc1 (stereo unspecified)	Abeta yeast res inconclusive
Cc1oc2c(c1C(=O)c1ccccc1)C(=O)C(=O)c1ccccc1-2	TDP43 rescue 15.8µM
c1ccc(-c2cc3c(N4CCN(c5ccccc5)CC4)ncnc3s2)cc1	TDP43 rescue 28µM
C#CC(c1ccccc1)(c1ccccc1)n1ccnc1	TDP43 rescue 3.5µM
CC(=O)c1ccc(NC(=O)c2c3c(nc4ccccc24)C(=O)N(C2CCCCC2)C3)cc1	none (no result: aSyn rescue)
COc1cc2ccccc2cc1C(=O)NC1CCCCC1	none
Cc1ccccc1S(=O)(=O)NC(=O)C1(C)CCN1C(=O)C1(c2ccc(Cl)cc2)CCC1 (stereo unspecified)	FUS yeast rescue inconclusive, TDP43 rescue 25.1µM
CC(=O)c1cnc2nc(SCc3ccc(Cl)cc3)nn2c1C	TDP43 rescue 14µM
CCOc1ccc(NC(=S)N(CCc2c(C)[nH]c3ccc(C)cc23)Cc2ccco2)cc1	FUS yeast rescue 25µM
O=C(/C=C/c1cccc([N+](=O)[O-])c1)c1ccco1	TDP43 rescue 6.3µM
Cc1cccc(N2CCN(C(=O)CCCn3ncn4c(cc5occc54)c3=O)CC2)c1C	TDP43 rescue 16µM (no result: aSyn rescue)
O=C(NCC1CCCO1)c1cc2c([nH]c3ccccc32)c(-c2cccc(Cl)c2)n1 (stereo unspecified)	FUS yeast rescue inconclusive, TDP43 rescue 20µM
N#Cc1cccc(NC(=O)OCCN2C(=O)CCC23CCC(c2ccccc2)CC3)c1 (stereo unspecified)	none (no result: aSyn rescue, Abeta yeast res, TDP43 rescue)
Cc1c(NC(=O)C2CCCN(S(=O)(=O)c3ccc(Cl)s3)C2)c(=O)n(-c2ccccc2)n1C (stereo unspecified)	none (no result: aSyn rescue, Abeta yeast res, TDP43 rescue)
CC1=C(c2ccc(C)cc2)S(=O)(=O)N(Cc2ccc(C(=O)Nc3ccc(C)c(F)c3)cc2)C1=O	none (no result: aSyn rescue)
CCN1CCN(CCNC(=O)c2ccc3c(c2)N(Cc2cccc(Cl)c2)C(=O)c2ccccc2S3=O)CC1 (stereo unspecified)	none
COc1ccccc1C(=O)n1ccc2ccc(-c3ccc4ccn(Cc5ccc(C#N)cc5)c4c3)cc21	none (no result: aSyn rescue, Abeta yeast res, TDP43 rescue)
CC1CC1C(=O)OCC(=O)NC(=O)NC12CC3CC(CC(C3)C1)C2 (stereo unspecified)	Abeta yeast res 8.9µM
C[n+]1ccc(/C=C/c2ccc([N+](C)(C)C)cc2)c2ccccc21	none (no result: FUS yeast rescue, Abeta yeast res, TDP43 rescue)
Brc1ccc(Oc2nnnn2-c2ccccc2)cc1	TDP43 rescue 15.8µM
c1ccc(CN2CCN(c3ncnc4sccc34)CC2)cc1	none (no result: aSyn rescue, Abeta yeast res, TDP43 rescue)
O=S(=O)(NC(=S)NC1CCCCC1)c1ccc(Br)cc1	TDP43 rescue 20µM
CCOc1ccc(NC(=O)CN2C(=O)C(c3ccc(Cl)cc3)=NC2(C)C)cc1	none (no result: aSyn rescue)
CCCC1CCC2(CC1)CCC2OC(=O)Nc1cccc(C(F)(F)F)c1 (stereo unspecified)	none (no result: aSyn rescue, Abeta yeast res, TDP43 rescue)
COc1cccc(Cn2c(=O)n(CC3CCC(C(=O)N4CCCCC4)CC3)c(=O)c3sccc32)c1 (stereo unspecified)	FUS yeast rescue 20µM, TDP43 rescue inconclusive (no result: aSyn rescue)
COc1ccc(S(=O)(=O)Nc2cccc3cccnc23)c([N+](=O)[O-])c1	aSyn rescue 22µM (no result: FUS yeast rescue, Abeta yeast res, TDP43 rescue)
O=C(Cc1cccs1)N(Cc1ccco1)C1(C(=O)NC2CCCCC2)CCCCC1	none
O=C(NCC(c1ccco1)N1CCc2ccccc21)c1ccccc1Br (stereo unspecified)	TDP43 rescue 14µM
CCOc1cc(/C=C2\C(=O)ON=C2c2ccccc2)ccc1OC	TDP43 rescue 12.6µM
Cc1ccc(C)c(CN2C(=O)c3ccccc3S(=O)c3ccc(C(=O)N4CCN(c5cccc(Cl)c5)CC4)cc32)c1 (stereo unspecified)	FUS yeast rescue 10µM (no result: aSyn rescue)
COc1ccc(S(=O)(=O)c2cn(Cc3ccccc3)c3cc(N4CCCC4)c(F)cc3c2=O)cc1	none (no result: aSyn rescue)
Cc1cccc(NC(=O)C2C3C=CC(C4CC34)C2C(=O)O)c1 (stereo unspecified)	TDP43 rescue inconclusive
Cc1cccc(-c2nc3ccccc3c3nncn23)c1	TDP43 rescue 18µM
CC(C)CNC(=O)OCc1cn(Cc2ccc(C(F)(F)F)cc2)nn1	none (no result: aSyn rescue, Abeta yeast res, TDP43 rescue)
FC(F)(F)c1ccccc1NC(=S)OCCN1CCCC12CCC(c1ccccc1)CC2 (stereo unspecified)	none (no result: aSyn rescue, Abeta yeast res, TDP43 rescue)
Cc1ccc(S(=O)(=O)N2CCN(c3nc(-c4cccs4)nc4ncccc34)CC2)cc1	none (no result: FUS yeast rescue, Abeta yeast res, TDP43 rescue)
Cc1ccc(S(=O)(=O)NCc2ccccc2C)cc1	none
Cc1cc(N/N=C/c2cccc(Cl)c2)nc(-n2nc(C)cc2C)n1	TDP43 rescue 14.1µM
CC(c1ccccc1)n1c(-c2ccccc2)n[nH]c1=S (stereo unspecified)	none (no result: FUS yeast rescue, Abeta yeast res, TDP43 rescue)
CCOc1ccc(CCNC(=O)c2nc(-c3cccc(F)c3)n3c2CCCCC3)cc1OCC	FUS yeast rescue inconclusive, TDP43 rescue 18µM (no result: aSyn rescue)
Cc1cc(/C=N/NC(N)=S)c(C)n1-c1ccc(Br)cc1	TDP43 rescue inconclusive
Clc1cccc(N2CCN(c3c4c(nc5nncn35)CCC4)CC2)c1	TDP43 rescue 18µM (no result: aSyn rescue)
O=C(COc1ccccc1)NNc1nc2c(F)cccc2s1	none
O=S(=O)(Nc1ccccc1)c1ccc(-c2cnc(C3CC3)o2)cc1	TDP43 rescue 35µM
COc1ccc(OC(F)(F)F)cc1CC1(C)C(=O)Nc2ccc(-c3ccsc3)cc21 (stereo unspecified)	TDP43 rescue 14µM
COc1ccc(-c2nc(SCCOc3cc(C)ccc3C(C)C)n3[nH]c(=O)cc3n2)cc1	none (no result: aSyn rescue)
CCOCCOC(=O)C(C)Oc1ccc(Oc2ncc(Cl)cc2Cl)cc1 (stereo unspecified)	none (no result: FUS yeast rescue)
COc1ccc(C(C)(O)c2nc(-c3cccc(C#N)c3)cs2)cc1 (stereo unspecified)	aSyn rescue inconclusive
C[S+](C)CC(=O)c1ccc2ccccc2c1	none (no result: FUS yeast rescue, Abeta yeast res, TDP43 rescue)
COc1cccc(-n2nnnc2S(C)(=O)=O)c1	TDP43 rescue 1µM (no result: FUS yeast rescue)
CC(=O)c1cccc(NC(=O)C2(C)Cc3c(-c4ccccc4)ccnc3O2)c1 (stereo unspecified)	TDP43 rescue 20µM
Oc1ccccc1-c1nc(NCC2CCCO2)c2ccccc2n1 (stereo unspecified)	TDP43 rescue 11µM
C=CCn1c(-c2csc3ccccc23)n[nH]c1=S	none
COc1cc(NC(=S)NCCCN2CCOCC2)cc(OC)c1OC	none
CC(C)c1ccc(C2C3=C(CC(c4ccco4)CC3=O)Nc3nc(C(F)(F)F)nn32)cc1 (stereo unspecified)	none (no result: FUS yeast rescue, Abeta yeast res, TDP43 rescue)
CCOc1ccc(CCNC(=O)c2ccc3c(c2)N(Cc2ccccc2)C(=O)c2ccccc2S3=O)cc1OCC (stereo unspecified)	FUS yeast rescue 25µM (no result: aSyn rescue)
CC(C)Cn1c(/C=C/c2ccc(F)cc2)nc2ccccc21	TDP43 rescue 14µM
CC(C)CN=C(NS(=O)(=O)c1ccccc1)C(Cl)(Cl)Cl	FUS yeast rescue inconclusive, TDP43 rescue 11µM
CO/N=C(\c1nonc1N)N1CCN(c2ccc(Cl)cc2[N+](=O)[O-])CC1	TDP43 rescue 14µM
COc1ccccc1NC(=O)Cc1coc2cc(C)ccc12	TDP43 rescue 11µM
CCOC(=O)c1ccc(NC(=O)c2cccc3c2C(=O)N(CC2CCCO2)C3)cc1 (stereo unspecified)	FUS yeast rescue inconclusive, TDP43 rescue 22.4µM
O=C(O)CN1C(=O)/C(=C\C(Br)=C\c2ccccc2)SC1=S	TDP43 rescue 13µM
C#CCNC(=O)C[C@H]1C[C@@]2(C(=O)OC)C(=C[C@H](COCc3ccccc3)O[C@@H]2C)N(Cc2ccccc2)C1=O	none (no result: aSyn rescue, Abeta yeast res, TDP43 rescue)

Source: PubChem (National Center for Advancing Translational Sciences (NCATS))
